An excerpt weighted towards active compounds, which were near 4.6% of everything screened.
TRHR ag – qHTS for Small Molecule Agonists and Allosteric Enhancers of Human TRH Receptor: Primary Screen for Agonists | Thyrotropin-releasing hormone receptor (Homo sapiens), P34981 | TRHR cells, calcium flux fluo-8, FDSS agonist mode | activation, % at 2 µM | hit rate 0.18% among 360,000 | AID 493084, 2011
Target sequence (P34981 whole entry, looked up): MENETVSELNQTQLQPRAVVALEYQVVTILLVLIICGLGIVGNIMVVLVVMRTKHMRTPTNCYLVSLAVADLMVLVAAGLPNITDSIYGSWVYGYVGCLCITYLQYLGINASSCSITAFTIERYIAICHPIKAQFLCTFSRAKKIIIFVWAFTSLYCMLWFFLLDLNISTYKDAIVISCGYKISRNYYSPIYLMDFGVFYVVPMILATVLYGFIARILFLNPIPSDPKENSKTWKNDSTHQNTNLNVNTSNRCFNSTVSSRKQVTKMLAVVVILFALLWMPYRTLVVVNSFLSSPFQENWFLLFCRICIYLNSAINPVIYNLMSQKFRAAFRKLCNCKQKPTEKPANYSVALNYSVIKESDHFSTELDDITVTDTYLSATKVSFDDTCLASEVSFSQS
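Fluo-8-loaded TRHR cells; 10 s baseline, compound added, kinetic Ca2+ fluorescence read 1/s, agonist mode.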
TRHR enhancer – qHTS for Small Molecule Agonists and Allosteric Enhancers of Human TRH Receptor: Primary Screen for Enhancers; TRHR cells, fluo-8 calcium fluorescence, EC20 TRH enhancement; enhancement, % at 2 µM; hit rate 0.66% among 360,000; AID 493056, 2011; in the data active = enhancement above about 30%
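Enhancer read-out: after compound pinning and an initial kinetic agonist-mode read, an EC20 of TRH (10 nM final) was injected and fluo-8 calcium signal (Ex 480/Em 530) followed at 1 s/cycle for 100 cycles in TRHR-expressing cells.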
D1 antag – Antagonist of Human D 1 Dopamine Receptor: qHTS; D(1A) dopamine receptor (Homo sapiens), P21728; HEK293 TREx D1 cells, calcium flux, dopamine EC80; active compounds read low; activity change, negative = inhibition, % at 10 µM; hit rate 3.2% among 360,000; AID 504652, 2011; in the data active = activity change below about -30%
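HEK293 T-REx cells expressing inducible, force-coupled D1 receptor; no-wash Ca dye, 30–90 min RT. Cmpd → 180 s read at 1 Hz → EC80 DA → 180 s read.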
D1 agonist – Allosteric Agonists of the Human D1 Dopamine Receptor: qHTS; D(1A) dopamine receptor (Homo sapiens), P21728; HEK293 T-REx D1 cells, calcium flux, agonist mode; hit rate 1% among 360,000; activation, % at 2 µM
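Tetracycline-induced HEK293 TREx D1 cells, force-coupled to calcium signalling, were dye-loaded with a no-wash calcium kit. Compound was pin-added after a 10 s baseline. Fluorescence was read kinetically at 1 cycle/s for 180 s, with calcium rises flagged as agonism.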
D1 PAM – Potentiators of Human D1 Dopamine Receptor: qHTS. HEK293 TREx D1 cells, calcium flux, dopamine EC20 potentiation. potentiation, % at 10 µM. hit rate 0.036% among 360,000; in the data active = potentiation above about 30%
Hits are given with their value. Rule as the data show it, unless noted: active = activation above about 30%; inactive = the rest.

COc1ccc(NC(=O)CC2NCCNC2=O)c(OC)c1 (configuration not stated) was read as TRHR ag inactive, TRHR enhancer inactive, D1 antag inactive, D1 agonist inactive and D1 PAM inactive.
For Cc1ccc(C)c(NC(=O)CSc2cccc3cccnc23)c1 the results were TRHR ag inactive, TRHR enhancer inactive, D1 antag inactive, D1 agonist inactive and D1 PAM inactive.
Screening COc1cccc(NC(=S)N2CCc3cc(OC)c(OC)cc3C2)c1 returned TRHR ag inactive, TRHR enhancer inactive, D1 antag inactive, D1 agonist inactive and D1 PAM inactive.
`Cc1cccc(NC(=S)NC2CC3CCCC(C2)N3CC(C)C)c1` (configuration not stated) gave TRHR ag inactive, TRHR enhancer inactive, D1 antag -58.9, D1 agonist inactive and D1 PAM inactive.
For CC(C)CCOCC(=O)Oc1ccccc1C(=O)O the results were TRHR ag inactive, TRHR enhancer 30, D1 antag inactive, D1 agonist inactive and D1 PAM inactive.
Cc1ccc(CN2C(=O)C(=O)c3cc(Br)cc(C)c32)cc1 was read as TRHR ag inactive, TRHR enhancer inactive, D1 antag -49, D1 agonist inactive and D1 PAM inactive.
For COc1ccc(CNC(=O)CCc2c(C)nc3c(c(C)nn3-c3ccccc3)c2C)cc1 the results were TRHR ag inactive, TRHR enhancer inactive, D1 antag inactive, D1 agonist inactive and D1 PAM inactive.
Screening CCOc1ccccc1NC(=O)Cn1nnc2sc3c(c2c1=O)CCC(C(C)(C)C)C3 (configuration not stated) returned TRHR ag inactive, TRHR enhancer inactive, D1 antag inactive, D1 agonist inactive and D1 PAM inactive.
`Cc1ccc(S(=O)(=O)c2cc3c(=O)n4ccccc4nc3n(Cc3ccco3)c2=N)cc1` gave TRHR ag inactive, TRHR enhancer inactive, D1 antag -32.1, D1 agonist inactive and D1 PAM inactive.
Screening Cc1cc(C)nc(SCC(=O)Nc2cccc(S(=O)(=O)N(C)C)c2)n1 returned TRHR ag inactive, TRHR enhancer inactive, D1 antag -30, D1 agonist inactive and D1 PAM inactive.
For O=C(CSc1nc2c([nH]c3ccccc32)c(=O)n1-c1ccccc1)N1CCc2ccccc21 the results were TRHR ag inactive, TRHR enhancer inactive, D1 antag inactive, D1 agonist inactive and D1 PAM inactive.
For COc1ccc(N2CCN(C(=O)c3cc4c(s3)CCCCC4)CC2)cc1 the results were TRHR ag inactive, TRHR enhancer inactive, D1 antag -57.3, D1 agonist inactive and D1 PAM inactive.
`CCOC(=O)CCSc1nc2c(c(C(F)(F)F)c1C#N)CCC2` gave TRHR ag inactive, TRHR enhancer inactive, D1 antag -38, D1 agonist inactive and D1 PAM inactive.
For CCC(C)NC(=O)c1cnn(-c2ccc(Cl)cc2)c1C1CCN(C(=O)OC(C)(C)C)CC1 (configuration not stated) the results were TRHR ag inactive, TRHR enhancer inactive, D1 antag inactive, D1 agonist inactive and D1 PAM inactive.
Cc1ncc(CN2CCCC(C(=O)Nc3ccc(-c4cccc(F)c4)cc3)C2)cn1 (configuration not stated) was read as TRHR ag inactive, TRHR enhancer inactive, D1 antag -32.7, D1 agonist inactive and D1 PAM inactive.
Screening CN(C)CCCNCCCCNC(=O)/C=N/O returned TRHR ag inactive, TRHR enhancer inactive, D1 antag inactive, D1 agonist inactive and D1 PAM inactive.
`CCc1ccc(NC(=O)CSCc2nc(N)nc(Nc3ccccc3CC)n2)cc1` gave TRHR ag inactive, TRHR enhancer inactive, D1 antag -36, D1 agonist inactive and D1 PAM inactive.
Screening COc1cc(NC(=O)CCCc2nnc3n(CC(C)C)c(=O)c4sccc4n23)cc(OC)c1 returned TRHR ag inactive, TRHR enhancer inactive, D1 antag inactive, D1 agonist inactive and D1 PAM inactive.
Screening COCC(=O)Nc1ccc(N2CCCC2)c(S(=O)(=O)Nc2ccccc2OC)c1 returned TRHR ag inactive, TRHR enhancer inactive, D1 antag -31, D1 agonist inactive and D1 PAM inactive.
CCC(C)NCCCOc1ccc([N+](=O)[O-])cc1 (configuration not stated) was read as TRHR ag inactive, TRHR enhancer inactive, D1 antag inactive, D1 agonist inactive and D1 PAM inactive.

Assay outcomes from PubChem.
